The campaign covered roughly 69,000 compounds. About 8,600 (12%) showed an effect of 50% or more. What follows is part of a selection rich in strong results, with near analogues and random picks from the rest.
These molecules were tested on Plasmodium berghei (assay: Screen against P. berghei liver stage (PbLuc), transformed with Luciferase, at 10uM). Details: tested at 10 uM.
Format: functional, HepG2
In the case of `CCSc1ccc(C(=O)N2CCCC2C(=O)N2CCOCC2)cn1` (configuration not stated), the INHIBITION is reported as 23.6%.
Work on `O=C1CNc2ncnc(NCc3cccs3)c2N1` yielded an INHIBITION of -25.5%.
`COc1ccc(OC)c(CN(Cc2ccco2)Cc2[nH]cnc2C)c1` was tested, and the INHIBITION was 26.1%.
`N#Cc1ccccc1N1CCCN(C(=O)NCc2cc[nH]n2)CC1` showed an INHIBITION of 10%.
Work on `CNc1ncccc1CN1CCC1c1cc(N)nc(C)n1` (configuration not stated) yielded an INHIBITION of 10.9%.
For `Cc1cc2c(cc1Cl)C=CC1(CCN(CC(=O)N3CCOCC3)CC1)O2`, the INHIBITION was 15.1%.
`O=C1N(Cc2cccnc2)CCC12CCCN(c1ncccn1)C2` (configuration not stated) was tested, and the INHIBITION was 87.2%.
With `CNC(=O)[C@H]1C[C@H]2OCC[C@H]2N(Cc2ccc(C)o2)C1` the INHIBITION was 10.3%.
For `CCS(=O)(=O)CCSc1ccc(Cl)cc1`, the INHIBITION was 18.6%.
In the case of `CN(C)Cc1cncc2c1CCN(Cc1cnn(C)c1)C2`, the INHIBITION is reported as 59.8%.
Molecule `Cc1cnn(CC2CCCN2CC(=O)NC2CCOCC2)c1` (configuration not stated) has an INHIBITION of 15.3%.
Work on `Cc1nc(Nc2nccs2)cc(C2CCCN2)n1` (configuration not stated) yielded an INHIBITION of 5.05%.
`COc1c(CNC2CCc3cc(C)ccc32)c(C)nn1C` (configuration not stated) was tested, and the INHIBITION was 21.5%.
Molecule `CCN1CCN(C(=O)NCc2cccc(-c3cnn(C)c3)c2)CC1` has an INHIBITION of 50.1%.
Molecule `CS(=O)(=O)Cc1ccc(C(=O)NC2CCc3nccn3C2)o1` (configuration not stated) has an INHIBITION of -16.38%.
Molecule `Cc1nc(C)c(CC(=O)Nc2nnc(C(C)C)s2)c(=O)[nH]1` has an INHIBITION of 25.75%.
For `Cc1nn(C)cc1C(=O)NCc1csc(C2CC2)n1`, the INHIBITION was 18.3%.
For `COc1ccc(-c2nnc(SC(C)C(=O)NC3CCCC3)[nH]2)c(OC)c1` (configuration not stated), the INHIBITION was 51.7%.
In the case of `Cc1ccc(NCc2cn3c(n2)CN(Cc2ccoc2)CC3)nn1`, the INHIBITION is reported as 26.5%.
In the case of `Cc1ccc(CN2C[C@H](OCC3CCOCC3)[C@H]3COC[C@H]32)o1`, the INHIBITION is reported as -59.9%.
Molecule `O=C(CC1CCN(c2ncnc3cccc(F)c23)CC1)N1CCCC1` has an INHIBITION of -18.5%.
`CCc1noc(C(C)Sc2nnc(C3CC3)n2CC(N)=O)n1` (configuration not stated) gave an INHIBITION of 29%.
`Cc1occc1C(=O)N1CCC2(CC1)NC(=O)CC2c1cnn(C)c1` (configuration not stated) gave an INHIBITION of 42.1%.
Work on `Cc1ccc(CN2CCO[C@@H]3[C@@H](OCc4cccnc4)CC[C@@H]32)o1` yielded an INHIBITION of 26.5%.
`Cc1nccc(C2CN(S(=O)(=O)N(C)C)C2)n1` was tested, and the INHIBITION was -3.02%.
Work on `O=C(C1CCCCC1)N1CCC(n2nc(-c3ccco3)ccc2=O)CC1` yielded an INHIBITION of 40%.
`Cc1cnc(C(=O)NCc2ccc3c(c2)CCCN3C)cn1` gave an INHIBITION of 19.6%.
For `CCS(=O)(=O)c1ccc(N2CCC(NC(=O)c3cnn(C)c3)CC2)cc1`, the INHIBITION was 43.4%.
With `CN(C)c1cc2c(nn1)CCN(C(=O)Cc1ccc3c(c1)CCC3)C2` the INHIBITION was 5.8%.
Molecule `CCC(Nc1nc(C(F)(F)F)nc2ccccc12)C(=O)O` (configuration not stated) has an INHIBITION of -21.3%.
For `Cc1ccc(C(CNCc2nccn2C)N2CCOCC2)s1` (configuration not stated), the INHIBITION was 47.4%.
`Cc1n[nH]c(NC(=O)c2ccc(COCC(F)(F)F)cc2)c1C` was tested, and the INHIBITION was 52.5%.
Work on `Cc1csc(C(C#N)C(=O)NCc2cccnc2)n1` (configuration not stated) yielded an INHIBITION of 26.5%.
`CCn1cc(NC(=O)NCC(O)c2ccccc2)cn1` (configuration not stated) showed an INHIBITION of -30.4%.
`Cc1ccsc1CNC(=O)c1ccc(N2CCNC2=O)cc1` gave an INHIBITION of 25.2%.
`CC(NC(=O)N1CCSC(C)(C)C1)c1noc(-c2ccccc2)n1` (configuration not stated) was tested, and the INHIBITION was 38.3%.
`CS(=O)(=O)N1Cc2nccn2CC(CNC(=O)c2cccnc2)C1` (configuration not stated) gave an INHIBITION of 2.79%.
In the case of `O=C1OC2(CCN(C(=O)C3NCCc4[nH]cnc43)CC2)c2ccccc21` (configuration not stated), the INHIBITION is reported as 23.5%.
`CCOc1ccccc1CNC(=O)NCC(c1cnn(C)c1)N(C)C` (configuration not stated) showed an INHIBITION of 62.8%.
For `c1ccc(CCN2C[C@@H]3OCCN(c4ncccn4)[C@@H]3C2)cc1`, the INHIBITION was 76.5%.
`O=C(CC1CCCC1)NCCS(=O)(=O)N1CCN(c2ccccc2)CC1` gave an INHIBITION of -16.4%.
`CCc1cnc(N)nc1NCCCn1nc(C)nc1C` gave an INHIBITION of 14.6%.
`O=C(O)c1ccc(N2CCC(Cc3ccccc3)CC2)nn1` showed an INHIBITION of -23.2%.
`COCC(=O)N1CCC(C)(c2cc(O)[nH]n2)CC1` showed an INHIBITION of 23.9%.
With `Cc1ccc(C(=O)N(C)Cc2cscn2)c(=O)[nH]1` the INHIBITION was 15%.
Work on `O=S(=O)(NCCCn1cncn1)c1ccc2c(c1)CCCC2` yielded an INHIBITION of 50.4%.
`CCS(=O)(=O)N1Cc2c(Cn3ccnc3)nn(C(C)C)c2C1` was tested, and the INHIBITION was 65.1%.
In the case of `Cn1cc(N2C(=O)CC[C@@H]3[C@H]2CCN3Cc2ccncc2)cn1`, the INHIBITION is reported as -10.4%.
Molecule `CN(Cc1csc(-c2cccs2)n1)C(=O)CN1CCOC1=O` has an INHIBITION of 55%.
Work on `COC1COC2(CCN(C(=O)c3cocn3)CC2)C1` (configuration not stated) yielded an INHIBITION of 39.4%.
With `Cc1ccc2c(c1)C(=O)NCC1(CCN(C(=O)c3ccnn3C)CC1)O2` the INHIBITION was 8.72%.
`CNC(=O)CN(C)C(=O)c1cc(Cl)c(I)cc1OC` gave an INHIBITION of 45.2%.
`Cc1ccc(Nc2nccc(C3CCCN(CC(=O)N(C)C)C3)n2)nc1` (configuration not stated) gave an INHIBITION of 79.6%.
`CS(=O)(=O)N1C[C@H]2CNC[C@@]2(C(=O)NCCOc2ccccc2)C1` gave an INHIBITION of 18.6%.
`CCOCCCNC(=O)CN(c1ccc(C)c(C)c1)S(C)(=O)=O` gave an INHIBITION of 18.4%.
`CC(C)c1nc(CNCC2CCCN2c2cccnn2)cs1` (configuration not stated) was tested, and the INHIBITION was -16.8%.
With `N#Cc1c(F)cccc1N1CCC(NS(=O)(=O)c2cccs2)CC1` the INHIBITION was 24%.
Molecule `Cc1cccc(NC(=O)N2CCC3(CC(=O)N(c4ccsc4)C3)C2)c1` (configuration not stated) has an INHIBITION of 12.4%.
With `COc1cccc2c1OCCCN(c1nc(N)nc3c1CCNC3)C2` the INHIBITION was 27.6%.
Molecule `CSCC(CCO)NC(=O)c1cccc(F)c1Cl` (configuration not stated) has an INHIBITION of 65.9%.
`Cc1sc(NC(=O)CN2CCCC(c3ncc[nH]3)C2)c(C)c1C` (configuration not stated) gave an INHIBITION of 94.1%.
Work on `CC(C)CS(=O)(=O)N1C[C@@H]2C[C@H](C(=O)Nc3cccnc3)[C@H](C1)O2` yielded an INHIBITION of -10.3%.
In the case of `O=C1C[C@H]2[C@@H](CCN2C(=O)c2cscn2)N1Cc1cccnc1`, the INHIBITION is reported as 13.7%.
In the case of `CSCc1nc(CCNC(=O)C(N)c2c(C)n[nH]c2C)cs1` (configuration not stated), the INHIBITION is reported as 21.2%.
Work on `c1cc(CNc2ncc(-c3cnccn3)c(C3CC3)n2)ccn1` yielded an INHIBITION of 75.9%.
`Cc1nc(NC(=O)CCN2C(=O)c3ccccc3NC2C(C)C)sc1C` (configuration not stated) showed an INHIBITION of 28.7%.
In the case of `COc1cc(OC)cc(C2CC(=O)Nc3c2nc2n3CCCC2)c1` (configuration not stated), the INHIBITION is reported as 1.19%.
For `COCC1CC2(CCNCC2)CN1Cc1csc(C)n1` (configuration not stated), the INHIBITION was -15.3%.
`O=C1CC2(CCN(c3nccc(-c4cc(C(=O)O)ccn4)n3)CC2)CN1` was tested, and the INHIBITION was 64.9%.
`O=C(c1cc2c(s1)CCC2)N1CCC(c2cnccn2)CC1` gave an INHIBITION of 28.5%.
For `Cc1cc(CN2CCc3cncnc3C2)no1`, the INHIBITION was 23.9%.
`CC(O)CN1CCN(C(=O)c2ccc3c(c2)COC3)CC1` (configuration not stated) showed an INHIBITION of 60.5%.

— ChEMBL document CHEMBL4513216, “Probing the Open Global Health Chemical Diversity Library for Multistage-Active Starting Points for Next-Generation Antimalarials” (ACS Infect Dis, 2020)
